PubChem BioAssay (Tox21)
Where “and” joins values, the source holds several entries; their conditions need not be identical. Equal entries are not always repeated. Results filed as inconclusive are left out. Calls of active or inactive are those of the source. Unless noted, calls follow the shape of the full dose curve.

How the values were obtained:
[1] = Nuclear factor erythroid 2-related factor 2/antioxidant responsive element (Nrf2/ARE) small molecule agonists: luciferase reporter gene qHTS assay in human keratinocytes (AID 1919969); also: nearly all actives have a fitted effect of over 35% in size
[2] = molecular target: Gonadotropin-releasing hormone receptor (Homo sapiens) (UniProt P30968); experiment: Human gonadotropin-releasing hormone receptor (GnRHR) small molecule agonists, calcium flux assay in GnRHR-HEK293 cells (AID 1920063); also: nearly all actives have a fitted effect of over 35% in size
In short: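 HEK293 cells stably expressing human GnRHR were plated 18 h at 37 °C, loaded with calcium dye 1 h at 37 °C, then given compound in agonist mode; fluorescence (Ex/Em 480/540) read kinetically for 3 min at 1 s intervals.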

[3] = molecular target: KiSS-1 receptor (Homo sapiens) (UniProt Q969F8); experiment: Human kisspeptin (KISS1R) small molecule agonists, calcium flux assay in KISS1R-HEK293 cells (AID 1920064; active = well fitted activation curve with a large enough effect in the repeat runs)
In short: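 HEK293 cells stably expressing human KISS1R were plated 18 h at 37 °C, loaded with calcium dye for 1 h at 37 °C, then given compound by pin tool. Fluorescence (Ex/Em 480/540) was read kinetically for 3 min.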

[4] = p53 small molecule agonists, cell-based qHTS assay with human liver microsomes (AID 1963577); also: potency is read from the fitted curve at half-maximal effect;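 as to activation: p53 response element beta-lactamase reporter cells with liver microsomes plus NADPH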
In short: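 Reporter activation was measured by LiveBLAzer fluorescence intensity in p53RE-bla cells, which had been exposed to compounds for 16 h at 37 C alongside 0.5 mg/mL human liver microsomes and 0.5 mg/mL NADPH (final concentrations).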

[5] = p53 small molecule agonists, cell-based qHTS assay with rat liver microsomes (AID 1963578); also: potency is read from the fitted curve at half-maximal effect
In short: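 Compound in DMSO added to p53RE-bla cells 5 h post-plating; rat microsomes/NADPH 0.5 mg/mL final; 16 h, 37 C; LiveBLAzer 2 h RT.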

[6] = p53 small molecule agonists, cell-based qHTS assay with human liver microsomes: qHTS cell viability counter screen (AID 1963579); also: nearly all actives have a fitted effect of over 45% in size
In short: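 HLM-supplemented (0.5 mg/mL final) and NADPH-supplemented (0.5 mg/mL final) p53RE-bla cultures, 4,000 cells per well, were dosed with compounds in DMSO for 16 h at 37 C; luminescent ATP detection (CellTiter-Glo, 30 min, room temperature) quantified surviving cells.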

[7] = p53 small molecule agonists, cell-based qHTS assay: qHTS cell viability counter screen (AID 1963581); also: nearly all actives have a fitted effect of over 45% in size; also: potency is read from the fitted curve at half-maximal effect
In short: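 p53RE-bla HCT-116 cells were exposed to compounds for 16 h at 37 C; after the beta-lactamase FRET read in the same wells, CellTiter-Glo was added and luminescence (intracellular ATP) read after 30 min at room temperature.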

[8] = p53 small molecule agonists, cell-based qHTS assay (AID 1963582; active = well fitted activation curve with a large enough effect in the signal ratio in the repeat runs, not every such curve was filed as active; the % refers to the signal ratio)
In short: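 p53RE-bla beta-lactamase reporter cells rested 5 h at 37 C/5% CO2, then received compounds in DMSO by pin transfer and were incubated 16 h at 37 C. LiveBLAzer B/G FRET substrate was loaded for 2 h at room temperature before fluorescence reading.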

[9] = molecular target: 5-hydroxytryptamine receptor 2A (Homo sapiens) (UniProt P28223); experiment: 5-hydroxytryptamine receptor 2A (HTR2A) small molecule antagonists, cell-based qHTS assay (AID 1963586); also: nearly all actives have a fitted effect of over 45% in size
In short: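 Antagonist-mode intracellular calcium assay: DOI (4 nM) added after 5 min compound pre-incubation at room temperature to dye-loaded HTR2A-CHO cells. Fluorescence followed for 3 min, sampled every second.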

[10] = molecular target: 5-hydroxytryptamine receptor 2A (Homo sapiens) (UniProt P28223); experiment: 5-hydroxytryptamine receptor 2A (HTR2A) small molecule agonists, cell-based qHTS assay (AID 1963587); also: nearly all actives have a fitted effect of over 30% in size
In short: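 CHO cells stably expressing human HTR2A, plated 18 h, loaded with calcium dye 1 h at 37 C. Agonist mode: compounds added and intracellular calcium fluorescence recorded kinetically for 2 min at 1 sec intervals.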

[11] = molecular target: Muscarinic acetylcholine receptor M1 (Homo sapiens) (UniProt P11229); experiment: Cholinergic receptor muscarinic 1 (CHRM1) small molecule antagonists, cell-based qHTS assay (AID 1963588); also: nearly all actives have a fitted effect of over 40% in size
In short: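 CHRM1-CHO calcium-flux assay, antagonist mode. Cells were seeded 18 h, dye-loaded 1 h at 37 C and given compound for 5 min at RT, then acetylcholine was added at 50nM. FDSS fluorescence was read 3 min; 15 concentrations, three runs.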

[12] = molecular target: Muscarinic acetylcholine receptor M1 (Homo sapiens) (UniProt P11229); experiment: Cholinergic receptor muscarinic 1 (CHRM1) small molecule agonists, cell-based qHTS assay (AID 1963589); also: nearly all actives have a fitted effect of over 35% in size
In short: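 CHO cells stably expressing human CHRM1, seeded 18 h at 37 C/5% CO2, dye-loaded 1 h at 37 C, then given compound in agonist mode; intracellular calcium fluorescence read kinetically at 1 s intervals. Fifteen concentrations, three independent runs.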

[13] = cAMP Responsive Elements (CRE) small molecule agonists, cell-based qHTS assay (AID 1963590)
In short: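 CRE-bla HEK 293T cells in DMEM with 10% dialyzed FBS, NEAA, pyruvate and 25 mM HEPES were plated 18 h at 37 C/5% CO2, then exposed to compounds in DMSO for 3 h before LiveBLAzer B/G FRET substrate addition.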

[14] = cAMP Responsive Elements (CRE) small molecule antagonists, cell-based qHTS assay (AID 1963591; active = well fitted inhibition curve with a large enough effect in the signal ratio in the repeat runs, not every such curve was filed as active; the % refers to the signal ratio; also: potency is read from the fitted curve at half-maximal effect)
In short: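 CRE-bla HEK293T cells were plated 18 h at 37 °C/5% CO2, pinned with compound in DMSO, then stimulated with NKH477 at 0.25 uM final for 3 h. LiveBLAzer B/G FRET substrate was added and plates incubated 2 h at room temperature.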

[15] = molecular target: Beta-2 adrenergic receptor (Homo sapiens) (UniProt P07550); experiment: Adrenergic beta2 receptor (ADRB2) small molecule antagonists, cell-based qHTS assay (AID 1963592); also: series mostly up to about 92 µM; nearly all actives have a fitted effect of over 50% in size
In short: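 Cells (CHO, stable ADRB2 overexpression) incubated 18-20hr at 37C; compounds added from DMSO; agonist mix (1nM isoproterenol, 100uM IBMX, 25uM Ro-20-1724) added; 0.5hr RT; d2-cAMP and anti-cAMP-cryptate added; 1hr RT; 665/615 nm read.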

[16] = molecular target: Beta-2 adrenergic receptor (Homo sapiens) (UniProt P07550); experiment: Adrenergic beta2 receptor (ADRB2) small molecule agonists, cell-based qHTS assay (AID 1963593);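 also: CHO cells stably overexpressing human ADRB2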
In short: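 CHO cells stably over-expressing ADRB2 were plated overnight at 37C, then dosed with compounds plus a stimulation mix containing 100uM IBMX and 25uM Ro-20-1724 for 0.5hr at room temperature. cAMP was measured by HTRF competition, 1hr.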

[17] = molecular target: D(2) dopamine receptor (Homo sapiens) (UniProt P14416); experiment: Dopamine D2 receptor (DRD2) small molecule agonists, cell-based qHTS assay (AID 1963594); also: nearly all actives have a fitted effect of over 35% in size
In short: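 HEK293 cells stably expressing human DRD2, pre-treated with PDE inhibitor Ro20-1724 (0.1 mM final) and compound 10 min at room temperature, then stimulated with NKH477 (200nM […]) for 30 min. cAMP read by HTRF (665/620 nm).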

[18] = molecular target: D(2) dopamine receptor (Homo sapiens) (UniProt P14416); experiment: Dopamine D2 receptor (DRD2) small molecule antagonists, cell-based qHTS assay (AID 1963595; active = well fitted inhibition curve with a large enough effect in the signal ratio in the repeat runs, with a control signal flat; the % refers to the signal ratio)
In short: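 Human DRD2 antagonist qHTS measuring cAMP by HTRF. The cells are exposed to compound for 10 min, then to NKH477 (200 nM) and quinpirole (12 nM) for 30 min at RT, with Ro20-1724 (0.1 mM) present throughout.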

[19] = p53 small molecule agonists, cell-based qHTS assay with rat liver microsomes: qHTS cell viability counter screen (AID 1963580); also: nearly all actives have a fitted effect of over 45% in size
In short: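 p53RE-bla HCT-116 cells were exposed 16 h at 37 C to compounds with rat liver microsomes (0.5 mg/mL) and NADPH (0.5 mg/mL). Viability was measured in the same wells as ATP content by CellTiter-Glo luminescence.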

[20] = G protein-coupled receptor (GPCR) small molecule agonists, calcium flux assay: HEK293 wild type cell line counter screen (AID 1920065)
In short: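 Cells were plated and cultured 18 h at 37 C/5% CO2, then loaded with calcium dye for 1 h at 37 C. Compounds in DMSO were pin-transferred in agonist mode, and fluorescence (Ex/Em 480/540) was read kinetically for 3 min at 1 s intervals.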

Measured: Potency

Chain of D(2) dopamine receptor (Homo sapiens) (P14416 whole entry, looked up): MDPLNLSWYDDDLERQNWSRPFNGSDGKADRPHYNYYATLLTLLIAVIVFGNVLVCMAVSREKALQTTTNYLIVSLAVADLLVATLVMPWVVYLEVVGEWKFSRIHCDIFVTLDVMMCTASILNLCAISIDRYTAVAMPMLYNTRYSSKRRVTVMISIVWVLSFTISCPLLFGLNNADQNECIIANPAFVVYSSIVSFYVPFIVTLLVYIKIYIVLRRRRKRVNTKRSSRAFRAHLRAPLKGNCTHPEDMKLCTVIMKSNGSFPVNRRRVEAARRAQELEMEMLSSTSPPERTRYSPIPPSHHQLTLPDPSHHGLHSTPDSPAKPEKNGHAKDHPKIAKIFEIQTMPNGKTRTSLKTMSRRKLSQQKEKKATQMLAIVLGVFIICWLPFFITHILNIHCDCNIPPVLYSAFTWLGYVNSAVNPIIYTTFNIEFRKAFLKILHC
Chain of KiSS-1 receptor (Homo sapiens) (Q969F8 whole entry, looked up): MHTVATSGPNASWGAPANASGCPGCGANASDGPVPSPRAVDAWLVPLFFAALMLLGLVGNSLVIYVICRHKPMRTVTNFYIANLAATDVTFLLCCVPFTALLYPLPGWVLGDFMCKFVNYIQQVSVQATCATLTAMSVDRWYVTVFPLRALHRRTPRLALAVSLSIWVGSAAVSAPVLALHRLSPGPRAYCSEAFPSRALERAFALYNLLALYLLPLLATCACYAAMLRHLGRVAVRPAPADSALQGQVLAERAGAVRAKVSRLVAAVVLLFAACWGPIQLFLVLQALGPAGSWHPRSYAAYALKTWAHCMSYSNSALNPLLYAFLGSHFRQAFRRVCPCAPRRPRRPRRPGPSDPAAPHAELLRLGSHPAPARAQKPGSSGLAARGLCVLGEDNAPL
Chain of Gonadotropin-releasing hormone receptor (Homo sapiens) (P30968 whole entry, looked up): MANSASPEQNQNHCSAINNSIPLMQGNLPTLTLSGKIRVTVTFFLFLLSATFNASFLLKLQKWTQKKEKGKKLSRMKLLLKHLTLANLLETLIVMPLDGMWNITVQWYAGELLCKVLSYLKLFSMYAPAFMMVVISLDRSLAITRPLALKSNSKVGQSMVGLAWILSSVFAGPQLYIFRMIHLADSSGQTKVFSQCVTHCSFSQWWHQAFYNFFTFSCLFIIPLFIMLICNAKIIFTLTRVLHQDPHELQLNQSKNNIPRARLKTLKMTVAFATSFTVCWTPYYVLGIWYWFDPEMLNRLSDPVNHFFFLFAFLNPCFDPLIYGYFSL
Chain of Muscarinic acetylcholine receptor M1 (Homo sapiens) (P11229 whole entry, looked up): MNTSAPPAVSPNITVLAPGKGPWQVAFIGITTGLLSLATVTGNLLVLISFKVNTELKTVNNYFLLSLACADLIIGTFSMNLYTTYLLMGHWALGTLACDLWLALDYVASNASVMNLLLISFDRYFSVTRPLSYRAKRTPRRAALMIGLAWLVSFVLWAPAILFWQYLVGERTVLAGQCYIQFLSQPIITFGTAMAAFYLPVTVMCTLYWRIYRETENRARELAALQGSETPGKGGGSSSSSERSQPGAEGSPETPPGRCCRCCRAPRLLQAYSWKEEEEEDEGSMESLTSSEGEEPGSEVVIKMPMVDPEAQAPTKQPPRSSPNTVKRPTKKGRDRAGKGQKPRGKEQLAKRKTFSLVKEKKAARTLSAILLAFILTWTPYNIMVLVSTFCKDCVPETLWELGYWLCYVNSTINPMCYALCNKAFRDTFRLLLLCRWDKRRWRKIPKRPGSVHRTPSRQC
Chain of Beta-2 adrenergic receptor (Homo sapiens) (P07550 whole entry, looked up): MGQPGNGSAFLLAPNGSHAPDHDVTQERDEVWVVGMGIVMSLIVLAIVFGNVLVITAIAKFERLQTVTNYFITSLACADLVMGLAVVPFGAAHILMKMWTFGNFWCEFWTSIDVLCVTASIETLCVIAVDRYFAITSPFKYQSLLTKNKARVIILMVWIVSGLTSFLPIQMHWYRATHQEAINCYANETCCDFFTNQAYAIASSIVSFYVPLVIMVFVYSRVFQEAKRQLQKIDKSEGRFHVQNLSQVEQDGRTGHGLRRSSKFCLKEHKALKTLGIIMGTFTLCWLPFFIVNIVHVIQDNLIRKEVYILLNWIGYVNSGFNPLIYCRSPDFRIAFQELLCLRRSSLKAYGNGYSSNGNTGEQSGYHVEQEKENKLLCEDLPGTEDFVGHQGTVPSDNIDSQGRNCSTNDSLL
Chain of 5-hydroxytryptamine receptor 2A (Homo sapiens) (P28223 whole entry, looked up): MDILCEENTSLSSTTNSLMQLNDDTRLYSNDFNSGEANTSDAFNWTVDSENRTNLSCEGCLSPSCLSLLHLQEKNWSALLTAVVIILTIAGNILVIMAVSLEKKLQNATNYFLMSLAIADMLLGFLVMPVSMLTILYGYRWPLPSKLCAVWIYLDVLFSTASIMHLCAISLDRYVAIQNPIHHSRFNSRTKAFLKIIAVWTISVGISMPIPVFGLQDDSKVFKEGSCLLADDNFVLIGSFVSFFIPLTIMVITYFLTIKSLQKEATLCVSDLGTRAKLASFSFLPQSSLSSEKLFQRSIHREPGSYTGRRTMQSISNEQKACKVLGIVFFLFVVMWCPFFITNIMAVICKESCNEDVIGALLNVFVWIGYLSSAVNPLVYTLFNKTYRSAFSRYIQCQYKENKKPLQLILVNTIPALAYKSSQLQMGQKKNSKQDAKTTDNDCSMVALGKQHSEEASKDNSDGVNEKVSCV

NC(=O)NC1N=C([O][Al])NC1=O (stereo unspecified)
not listed: [19] | [20]
inactive: all other assays above

CCOC(=O)c1cc(=O)c2c(OCC(COc3cccc4oc(C(=O)OCC)cc(=O)c34)OC(=O)[C@@H](N)CCCCN)cccc2o1
not listed: [6] | [17] | [20]
inactive: all other assays above

c1coc(CNc2ncnc3nc[nH]c23)c1
not listed: [2] | [7] | [12] | [16] | [18] | [19]
inactive: all other assays above

CC[C@H]1CN2CCc3cc(OC)c(OC)cc3[C@@H]2C[C@@H]1C[C@H]1NCCc2cc(OC)c(OC)cc21
active: [14] 1.68 µM
not listed: [3] | [9] | [10] | [11] | [12]
inactive: all other assays above

O=C(O)c1cc(=O)[nH]c(=O)[nH]1
not listed: [2] | [5]
inactive: all other assays above

O=S(=O)(O)c1cccc2c(S(=O)(=O)O)cccc12
not listed: [3] | [12]
inactive: all other assays above

Nc1nc(N)c2nc(-c3ccccc3)c(N)nc2n1
active: [4] 18.2 µM | [5] 29.2 µM and 17.8 µM
inactive: [1] | [3] | [20] | [6] | [19] | [7] | [15] | [16] | [17] | [18]

CC(C)CC(=O)OCc1ccccc1
not listed: [3] | [16]
inactive: all other assays above

Clc1ccc(C(c2ccccc2Cl)C(Cl)Cl)cc1 (stereo unspecified)
active: [7] 40.8 µM
inactive: [1] | [2] | [3] | [4] | [5] | [6] | [8] | [14] | [16] | [17]

O=c1[nH]c2cc(C(F)(F)F)c(N3CCOCC3)cc2n(CP(=O)(O)O)c1=O
not listed: [1] | [17]
inactive: all other assays above

Cc1ccc(N=Nc2c(O)ccc3ccccc23)c(C)c1
not listed: [1] | [9] | [10]
inactive: all other assays above

CCCCCCCCOCCC#N
not listed: [1] | [5]
inactive: all other assays above

CC(=O)[O][Al][O]C(C)=O
not listed: [3] | [8] | [14]
inactive: all other assays above

NCCCN1CCN(CCCN)CC1
not listed: [3] | [12] | [15] | [16] | [18]
inactive: all other assays above
